Laboratory results from the supplement of paper PMC3342239.
Counter-ions that a name gives are not always drawn.

test system: Saccharomyces cerevisiae; assay: fraction of cells in G1 phase (DNA content, flow cytometry); higher = more cells with unreplicated DNA (G1 delay); conditions: temperature: 30 C; YPD; BY4741 PDR5+ SNQ2+; drug added to: actively dividing cells; 4.33 h
Method: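 S. cerevisiae cultures in YPD at 30°C were treated with each drug of the Enzo FDA-approved library at 20 µg/ml (final µM given per drug). Cells were fixed after 6–7 h (S1) or 6 h (S2), or after 4.33 h for BY4741 (S3), then stained with SYTOX Green. %G1 is the Dean-Jett-Fox G1 peak area divided by the G1+G2/M peak areas, written as a fraction and averaged over at least two independent experiments. DMSO reference: mean ~0.49; >0.60 is called High G1 and <0.3876 Low G1. Scale: lower means mitotic delay.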

Row | Compound | fraction of cells in G1 phase
1 | C#C[C@]1(O)CC[C@H]2[C@@H]3CCC4=CC(=O)CCC4=C3C=C[C@@]21CC [Gestrinone] (64.8457 µM) | 0.423
2 | CCCCC(C#N)(Cn1cncn1)c1ccc(Cl)cc1 (stereo not given) [Myclobutanil] (69.2563 µM) | 0.536

same assay, conditions: temperature: 30 C; YPD; JTY2953 pdr5 snq2 (sensitized); drug added to: actively dividing cells; 6 h

Row | Compound | fraction of cells in G1 phase
3 | C#C[C@]1(O)CC[C@H]2[C@@H]3CCC4=CC(=O)CCC4=C3C=C[C@@]21CC [Gestrinone] (64.8457 µM) | 0.736
4 | CCCCC(C#N)(Cn1cncn1)c1ccc(Cl)cc1 (stereo not given) [Myclobutanil] (69.2563 µM) | 0.766
5 | C[C@]12Cc3c[nH]nc3C[C@@H]1CC[C@@H]1[C@@H]2CC[C@@]2(C)[C@H]1CC[C@]2(C)O [Stanozolol] (60.8824 µM) | 0.497

same assay, conditions: temperature: 30 C; YPD; JTY2953 pdr5 snq2 (sensitized); drug added to: cultures diluted from stationary phase; 6-7 h

Row | Compound | fraction of cells in G1 phase
6 | C#CCN(C)C(C)Cc1ccccc1 (stereo not given) [Deprenyl] (89.4055 µM) | 0.518
7 | O=C(O)CCCc1ccc(N(CCCl)CCCl)cc1 [Chlorambucil] (65.7421 µM) | 0.456
8 | CC[C@@H](CO)NC(=O)[C@@H]1C=C2c3cccc4c3c(cn4C)C[C@H]2N(C)C1 [Methysergide] (56.5822 µM) | 0.48
9 | CC(CCc1ccccc1)NC(C)C(O)c1ccc(O)cc1 (stereo not given) [Buphenine] (59.5415 µM) | 0.512
10 | CC(NC(C)(C)C)C(=O)c1cccc(Cl)c1 (stereo not given) [Amfebutamone] (83.4211 µM) | 0.502
11 | C[C@]12CCC(=O)C(O)=C1CC[C@@H]1[C@@H]2CC[C@]2(C)C(=O)CC[C@@H]12 [Formestane] (66.1338 µM) | 0.566
12 | C#C[C@]1(O)CC[C@H]2[C@@H]3CCC4=CC(=O)CCC4=C3C=C[C@@]21CC [Gestrinone] (64.8457 µM) | 0.609
13 | C[N+](C)(C)CCCCCCCCCC[N+](C)(C)C [Decamethonium 2Br] (77.371 µM) | 0.472
14 | CC(C)NCC(O)c1ccc(N)c(C#N)c1 (stereo not given) [Cimaterol] (91.2039 µM) | 0.493
15 | CCCCC(C#N)(Cn1cncn1)c1ccc(Cl)cc1 (stereo not given) [Myclobutanil] (69.2563 µM) | 0.667
16 | O=C1CC[C@@]2(O)[C@H]3Cc4ccc(O)c5c4[C@@]2(CCN3CC2CC2)[C@H]1O5 [Naltrexone HCl] (58.5805 µM) | 0.509
17 | C[C@]12Cc3c[nH]nc3C[C@@H]1CC[C@@H]1[C@@H]2CC[C@@]2(C)[C@H]1CC[C@]2(C)O [Stanozolol] (60.8824 µM) | 0.801
18 | CC(N)C(O)c1ccccc1 (stereo not given) [Phenylpropanolamine] (132.266 µM) | 0.466
19 | c1ccc2c(c1)OCC(C1=NCCN1)O2 (stereo not given) [Idazoxan] (97.9286 µM) | 0.48
20 | CC(C)CC(N(C)C)C1(c2ccc(Cl)cc2)CCC1 (stereo not given) [Sibutramine HCl] (71.4652 µM) | 0.516
21 | CCC1(c2ccc(N)cc2)CCC(=O)NC1=O (racemic) [Dl-aminoglutethimide] (86.1012 µM) | 0.476
22 | CN1[C@@H]2CC[C@H]1C[C@@H](OC(=O)C(CO)c1ccccc1)C2 (stereo not given in full) [Atropine sulfate] (69.1138 µM) | 0.474
23 | CN1C[C@H](C(=O)N[C@]2(C)O[C@@]3(O)[C@@H]4CCCN4C(=O)[C@H](Cc4ccccc4)N3C2=O)C[C@@H]2c3cccc4[nH]cc(c34)C[C@H]21 [Dihydroergotamine mesylate] (34.2646 µM) | 0.527

Row | Compound | fraction of cells in G1 phase
24 | C=CCN1CC[C@]23c4c5ccc(O)c4O[C@H]2/C(=N/N=C2\CC[C@@]4(O)[C@H]6Cc7ccc(O)c8c7[C@@]4(CCN6CC=C)[C@H]2O8)CC[C@@]3(O)[C@H]1C5 [Naloxonazine 2HCl] (30.7323 µM) | 0.456
25 | COc1ccc(C(=O)c2c(C)n(CCN3CCOCC3)c3ccccc23)cc1 [Pravadoline] (52.8436 µM) | 0.594
26 | NCCCNCCSP(=O)(O)O [Amifostine] (93.3599 µM) | 0.512
27 | COc1ccc2c(c1)[nH]c1c(C)nccc12 [Harmine] (94.227 µM) | 0.474
28 | C[C@@H]1O[C@@H](O[C@H]2C[C@@H](O)[C@]3(CO)[C@H]4[C@H](O)C[C@]5(C)[C@@H](C6=CC(=O)OC6)CC[C@]5(O)[C@@H]4CC[C@]3(O)C2)[C@H](O)[C@H](O)[C@H]1O [Ouabain] (27.4424 µM) | 0.521
29 | Cc1cccc(C)c1NC1=NCCCS1 [Xylazine HCl] (90.7693 µM) | 0.506
30 | O=c1[nH]c2ccccc2n1CCCN1CCC(n2c(=O)[nH]c3cc(Cl)ccc32)CC1 [Domperidone] (46.957 µM) | 0.505
31 | C#C[C@]1(O)CC[C@H]2[C@@H]3CCC4=CC(=O)CC[C@]4(C)[C@H]3CC[C@@]21C [Ethisterone] (64.009 µM) | 0.462
32 | CO[C@]12C[C@@H](COC(=O)c3cncc(Br)c3)CN(C)[C@@H]1Cc1cn(C)c3cccc2c13 [Nicergoline] (41.2884 µM) | 0.481
33 | C=CCN1C[C@H](C(=O)N(CCCN(C)C)C(=O)NCC)C[C@@H]2c3cccc4[nH]cc(c34)C[C@H]21 [Cabergoline] (44.2853 µM) | 0.496
34 | CNC(=O)Oc1ccc2c(c1)[C@]1(C)CCN(C)[C@@H]1N2C [Physostigmine sulfate] (72.6339 µM) | 0.472
35 | CCCC(=O)OCC[N+](C)(C)C [Butyrylcholine Cl] (114.768 µM) | 0.504
36 | O=C1C[C@@H]2OCC=C3CN4CC[C@]56c7ccccc7N1[C@H]5[C@H]2[C@H]3C[C@H]46 [Strychnine HCl] (59.8047 µM) | 0.497
37 | CC[C@H](C)[C@H]1O[C@]2(C=C[C@@H]1C)C[C@@H]1C[C@@H](C/C=C(\C)[C@@H](O[C@H]3C[C@H](OC)[C@@H](O[C@H]4C[C@H](OC)[C@@H](O)[C@H](C)O4)[C@H](C)O3)[C@@H](C)/C=C/C=C3\CO[C@@H]4[C@H](O)C(C)=C[C@@H](C(=O)O1)[C@]34O)O2.CO[C@H]1C[C@H](O[C@H]2[C@H](C)O[C@@H](O[C@@H]3/C(C)=C/C[C@@H]4C[C@@H](C[C@]5(C=C[C@H](C)[C@@H](C(C)C)O5)O4)OC(=O)[C@@H]4C=C(C)[C@@H](O)[C@H]5OC/C(=C\C=C\[C@@H]3C)[C@]54O)C[C@@H]2OC)O[C@@H](C)[C@@H]1O [Abamectin] (22.9069 µM) | 0.516
38 | COc1ccc2c(c1)[C@]13CCCC[C@@H]1[C@H](C2)N(C)CC3 [Dextromethorphan HBr] (73.6903 µM) | 0.503
39 | CC(O)(CS(=O)(=O)c1ccc(F)cc1)C(=O)Nc1ccc(C#N)c(C(F)(F)F)c1 (stereo not given) [Bicalutamide] (46.4705 µM) | 0.493
40 | Oc1ccc2c3c1O[C@H]1[C@@H](O)CC[C@@]4(O)[C@@H](C2)N(CC2CCC2)CC[C@]314 [Nalbuphine HCl] (55.9513 µM) | 0.469
